Laboratory results: PubChem BioAssay (Tox21)
Records with an inconclusive call do not appear. The source made the active and inactive calls. Unless noted, calls follow the shape of the dose curve; as a rule, active = well fitted curve in the direction sought with a large enough effect in the repeat runs; inconclusive = weak or mixed curves; inactive = no such curve, though single readings can be large; an effect the other way counts as inactive or inconclusive. Positions of bridges follow the written chain, without caps; N, C: chain ends. Non-standard residues stand in square brackets, D forms with d. Residues, ends and D or L forms follow the SMILES beside them. ξ: configuration not given here. *: point of attachment. d(aThr) = C[C@@H](O)[C@@H](N)C(=O)O; ξThr(3R) = C[C@@H](O)C(N)C(=O)O; X3 = CC[C@@H](C)CCCCC(=O)*; dDab = NCC[C@@H](N)C(=O)O

What was measured:
[1] = qHTS assay to identify aromatase inhibitors - cell viability counter screen (AID 743084);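 also: cells stimulated with testosterone during compound exposure; nearly all actives have a fitted effect of over 55% in size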
[2] = target: Aryl hydrocarbon receptor (Homo sapiens) (UniProt P35869); experiment: qHTS assay to identify small molecule that activate the aryl hydrocarbon receptor (AhR) signaling pathway (AID 743085);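 also: HG2L7.5c1 human HepG2 liver cells with stably integrated DRE-driven firefly reporter; series mostly up to about 70 µM; nearly all actives have a fitted effect of over 15% in size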
In short: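 HepG2 cells (HG2L7.5c1) stably carrying a firefly luciferase reporter driven by 20 dioxin responsive elements were exposed to compound for 24 h at 37C after a 5 h settling period; luminescence rise (ONE-Glo) indicated activation.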

[3] = qHTS assay to identify small molecule that activate the aryl hydrocarbon receptor (AhR) signaling pathway - cell viability counter screen (AID 743086);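 also: HepG2 liver cells carrying the AhR DRE luciferase reporter; series mostly up to about 70 µM; nearly all actives have a fitted effect of over 45% in size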
In short: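 HepG2-AhR-luc (HG2L7.5c1) cells, 4000/well, were preincubated 5 h at 37C, exposed to compound in qHTS format for 24 hr at 37C, then given CellTiter-Fluor for 30 min; viability was read as fluorescence in the reporter wells.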

[4] = target: Peroxisome proliferator-activated receptor gamma (Homo sapiens) (UniProt P37231); experiment: qHTS assay to identify small molecule agonists of the peroxisome proliferator-activated receptor gamma (PPARg) signaling pathway (AID 743094; active = well fitted activation curve with a large enough effect in the signal ratio in the repeat runs, not every such curve was filed as active; the % refers to the signal ratio)
In short: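 Stably transfected HEK293H cells (GeneBLAzer PPARg UAS-bla) were incubated with test substances for 17 h at 37C after a 5 h pre-incubation; beta-lactamase activity was then detected by FRET substrate fluorescence.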

[5] = qHTS assay to identify small molecule phospholipidosis (PLD) inducers (AID 1259344; active = well fitted curve in the direction sought with a large enough effect; an effect the other way counts as inactive or inconclusive)
In short: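 HepG2 cells on collagen I, attached 4 h at 37 C, were co-treated with compound and LipidTOX Red dye for 24 h at 37 C, then fixed with paraformaldehyde plus Hoechst 33342 and imaged by high-content microscopy for phospholipid accumulation.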

[6] = target: Nuclear receptor subfamily 1 group I member 2 (Rattus norvegicus) (UniProt Q9R1A7); experiment: Rat pregnane X receptor (rPXR) activation by small molecules, qHTS assay (AID 1346983); conditions: rPXR luciferase reporter cells, One-Glo luminescence, 24 h; max activation: hits give high values; also: nearly all actives have a fitted effect of over 20% in size
In short: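 Cell-based rPXR luciferase reporter assay, 2,000 cells per well, rested 5hr at 37 C before compound addition in DMSO, then 24 hr at 37 C. One-Glo reagent was added and luminescence read after 30 min at room temperature.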

[7] = target: Nuclear receptor subfamily 1 group I member 2 (Homo sapiens) (UniProt O75469); experiment: CYP3A4 induction through human pregnane X receptor (PXR) by small molecules, qHTS assay (AID 1346984); also: nearly all actives have a fitted effect of over 40% in size
In short: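 DPX-2 reporter cells; 24h cpd, 37C; Luciferin-IPA 3uM final x3h; One-Glo 30 min RT; lumi read.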

[8] = target: Nuclear receptor subfamily 1 group I member 2 (Homo sapiens) (UniProt O75469); experiment: Human pregnane X receptor (PXR) activation by small molecules, qHTS assay (AID 1346985); also: nearly all actives have a fitted effect of over 40% in size
In short: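 DPX-2 cells (HepG2 co-transfected with a PXR response element and a CYP3A4-promoter luciferase construct) were seeded at 2,000 per well, rested 5 hr at 37C, then exposed to DMSO-dissolved compounds for 24 hr. Activation was read as luciferase luminescence.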
% is scaled to controls: 0 for no effect and ±100 for the full control effect.

Peroxisome proliferator-activated receptor gamma (Homo sapiens), sequence (P37231 whole entry, looked up): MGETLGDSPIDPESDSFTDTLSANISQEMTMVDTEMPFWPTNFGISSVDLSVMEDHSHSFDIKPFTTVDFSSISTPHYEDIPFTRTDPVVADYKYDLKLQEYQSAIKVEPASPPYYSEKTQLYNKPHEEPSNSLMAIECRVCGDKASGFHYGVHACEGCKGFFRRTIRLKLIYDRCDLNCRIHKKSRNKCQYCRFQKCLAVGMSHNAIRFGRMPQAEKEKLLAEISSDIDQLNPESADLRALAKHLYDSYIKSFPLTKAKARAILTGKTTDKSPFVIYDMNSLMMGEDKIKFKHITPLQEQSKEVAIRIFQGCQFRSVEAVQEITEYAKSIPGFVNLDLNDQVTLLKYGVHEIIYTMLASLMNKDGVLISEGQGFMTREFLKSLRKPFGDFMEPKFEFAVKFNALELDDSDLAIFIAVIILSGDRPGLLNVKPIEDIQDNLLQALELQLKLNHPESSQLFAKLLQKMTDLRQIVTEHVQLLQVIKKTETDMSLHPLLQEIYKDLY
Aryl hydrocarbon receptor (Homo sapiens), sequence (P35869 whole entry, looked up): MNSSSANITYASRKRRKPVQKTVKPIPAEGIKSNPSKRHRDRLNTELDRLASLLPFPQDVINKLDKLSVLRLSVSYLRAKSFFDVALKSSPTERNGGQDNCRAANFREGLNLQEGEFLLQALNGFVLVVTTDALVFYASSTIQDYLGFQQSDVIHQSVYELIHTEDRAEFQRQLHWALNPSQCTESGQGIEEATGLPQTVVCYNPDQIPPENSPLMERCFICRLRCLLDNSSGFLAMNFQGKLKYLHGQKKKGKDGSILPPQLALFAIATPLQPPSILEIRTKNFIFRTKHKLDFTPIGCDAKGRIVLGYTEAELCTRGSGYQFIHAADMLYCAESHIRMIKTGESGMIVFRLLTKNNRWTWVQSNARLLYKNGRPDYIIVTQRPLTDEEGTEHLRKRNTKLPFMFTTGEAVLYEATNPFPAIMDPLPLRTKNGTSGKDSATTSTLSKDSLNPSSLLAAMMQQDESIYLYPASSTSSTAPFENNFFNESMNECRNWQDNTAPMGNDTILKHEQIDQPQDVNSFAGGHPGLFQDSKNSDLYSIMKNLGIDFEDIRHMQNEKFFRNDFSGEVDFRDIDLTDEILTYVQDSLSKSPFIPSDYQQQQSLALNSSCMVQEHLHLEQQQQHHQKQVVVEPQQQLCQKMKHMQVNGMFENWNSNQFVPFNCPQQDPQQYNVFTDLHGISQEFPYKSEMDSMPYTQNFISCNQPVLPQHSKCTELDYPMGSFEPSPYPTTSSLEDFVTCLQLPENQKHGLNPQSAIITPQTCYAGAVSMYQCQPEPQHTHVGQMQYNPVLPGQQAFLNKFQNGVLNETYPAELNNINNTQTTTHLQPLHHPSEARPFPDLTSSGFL
Nuclear receptor subfamily 1 group I member 2 (Rattus norvegicus), sequence (Q9R1A7 whole entry, looked up): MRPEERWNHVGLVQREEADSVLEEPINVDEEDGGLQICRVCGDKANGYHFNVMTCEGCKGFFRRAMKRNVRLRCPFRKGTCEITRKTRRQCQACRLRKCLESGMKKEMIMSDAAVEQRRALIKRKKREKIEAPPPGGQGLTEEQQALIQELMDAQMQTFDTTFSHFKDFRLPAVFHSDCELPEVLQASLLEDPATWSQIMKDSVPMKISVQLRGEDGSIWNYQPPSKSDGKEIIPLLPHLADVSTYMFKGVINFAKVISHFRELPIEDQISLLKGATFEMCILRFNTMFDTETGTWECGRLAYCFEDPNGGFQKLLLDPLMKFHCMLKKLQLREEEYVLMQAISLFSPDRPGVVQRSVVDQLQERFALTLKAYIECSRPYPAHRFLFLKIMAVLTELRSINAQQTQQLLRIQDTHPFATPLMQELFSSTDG

S=C=Nc1ccc(N=C=S)cc1
inactive: Potency [1] | Potency [2] | Potency [3] | Potency [4] | Potency [5] | max activation [6] -1.24% | Potency [7] | Potency [8]

O=C(COc1ccc(Cl)cc1)OCCNC12CC3CC(CC(C3)C1)C2
inactive: Potency [1] | Potency [2] | Potency [3] | Potency [4] | Potency [5] | max activation [6] -5.06% | Potency [7] | Potency [8]

CC[C@H]1NC(=O)[C@@H](NC(=O)c2ncccc2O)[C@@H](C)OC(=O)[C@H](c2ccccc2)NC(=O)[C@@H]2CC(=O)CCN2C(=O)[C@H](Cc2ccccc2)N(C)C(=O)[C@@H]2CCCN2C1=O
inactive: Potency [1] | Potency [2] | Potency [3] | Potency [4] | Potency [5] | max activation [6] 9.01% | Potency [7] | Potency [8]

O=S(=O)(O)CCCS(=O)(=O)O
inactive: Potency [1] | Potency [2] | Potency [3] | Potency [4] | Potency [5] | max activation [6] -2.5% | Potency [7] | Potency [8]

CCCCCCCCCCCC(=O)OC[C@@H](O)C1OC[C@H](O)[C@H]1O (stereo partly specified)
inactive: Potency [1] | Potency [2] | Potency [3] | Potency [4] | Potency [5] | max activation [6] -2.81% | Potency [7] | Potency [8]

CCCCC(=O)O[C@H]1CC[C@H]2[C@@H]3CCc4cc(O)ccc4[C@H]3CC[C@]12C
inactive: Potency [1] | Potency [2] | Potency [3] | Potency [4] | Potency [5] | max activation [6] -1.73% | Potency [7] | Potency [8]

CN[C@@H]1[C@H](O[C@H]2[C@H](O[C@H]3[C@H](O)[C@@H](O)[C@H](N=C(N)N)[C@@H](O)[C@@H]3N=C(N)N)O[C@@H](C)[C@]2(O)CO)O[C@@H](CO)[C@H](O)[C@H]1O
inactive: Potency [1] | Potency [2] | Potency [3] | Potency [4] | Potency [5] | max activation [6] -1.72% | Potency [7] | Potency [8]

FC(F)(F)C(F)(F)C(F)(F)C(F)(F)C(F)(F)C(F)(F)F
inactive: Potency [1] | Potency [2] | Potency [3] | Potency [4] | Potency [5] | max activation [6] -1.09% | Potency [7] | Potency [8]

CCCCCCCCCCCCCCCCCCCCCCO
inactive: Potency [1] | Potency [2] | Potency [3] | Potency [4] | Potency [5] | max activation [6] -1.89% | Potency [7] | Potency [8]

C=CCSSSCC=C
inactive: Potency [1] | Potency [2] | Potency [3] | Potency [4] | Potency [5] | max activation [6] 0.11% | Potency [7] | Potency [8]

FCOC(C(F)(F)F)C(F)(F)F
inactive: Potency [1] | Potency [2] | Potency [3] | Potency [4] | Potency [5] | max activation [6] -0.275% | Potency [7] | Potency [8]

CC(=O)Nc1c(I)c(C(=O)N[C@H]2C(O)O[C@H](CO)[C@@H](O)[C@@H]2O)c(I)c(N(C)C(C)=O)c1I (stereo partly specified)
inactive: Potency [1] | Potency [2] | Potency [3] | Potency [4] | Potency [5] | max activation [6] -3.77% | Potency [7] | Potency [8]

CCCCCCCCCCCCCCCC(=O)OCC(COC(=O)CCCCCCCCCCCCCCC)OC(=O)CCCCCCCCCCCCCCC
inactive: Potency [1] | Potency [2] | Potency [3] | Potency [4] | Potency [5] | max activation [6] -0.974% | Potency [7] | Potency [8]

CCCc1nc(C(C)(C)O)c(C(=O)OCc2oc(=O)oc2C)n1Cc1ccc(-c2ccccc2-c2nn[nH]n2)cc1
inactive: Potency [1] | Potency [2] | Potency [3] | Potency [4] | Potency [5] | max activation [6] -4.8% | Potency [7] | Potency [8]

CC(O)[C@@H]1NC(=O)[C@H](Cc2ccccc2)NC(=O)[C@H](C(C)O)NC(=O)[C@H](CCCCN)NC(=O)[C@H](Cc2c[nH]c3ccccc23)NC(=O)[C@H](Cc2ccccc2)NC(=O)[C@H](Cc2ccccc2)NC(=O)[C@H](CC(N)=O)NC(=O)[C@H](CCCCN)NC(=O)[C@@H](NC(=O)CNC(=O)[C@H](C)N)CSSC[C@@H](C(=O)O)NC(=O)[C@H](CO)NC1=O (stereo partly specified)
inactive: Potency [1] | Potency [2] | Potency [3] | Potency [4] | Potency [5] | max activation [6] -3.53% | Potency [7] | Potency [8]

CC[C@@H](C)CCCCC(=O)N[C@H](CCN)C(=O)N[C@@H](C(=O)N[C@H](CCN)C(=O)N[C@@H]1CCNC(=O)C([C@@H](C)O)NC(=O)[C@@H](CCN)NC(=O)[C@@H](CCN)NC(=O)[C@@H](CC(C)C)NC(=O)[C@@H](Cc2ccccc2)NC(=O)[C@@H](CCN)NC1=O)[C@@H](C)O (stereo partly drawn) (X3-[dDab][d(aThr)][dDab][dDab][dDab][dF][dL][dDab][dDab][ξThr(3R)]; lactam 4-C)
inactive: Potency [1] | Potency [2] | Potency [3] | Potency [4] | Potency [5] | max activation [6] -6% | Potency [7] | Potency [8]

C[C@]12CC[C@@H]3c4ccc(O)cc4CC[C@H]3[C@@H]1CC[C@@H]2OP(=O)(O)O
inactive: Potency [1] | Potency [2] | Potency [3] | Potency [4] | Potency [5] | max activation [6] 0.522% | Potency [7] | Potency [8]

CCN(CC)CCOC(=O)c1cccnc1
inactive: Potency [1] | Potency [2] | Potency [3] | Potency [4] | Potency [5] | max activation [6] -7.53% | Potency [7] | Potency [8]

Cn1c(=O)c2c(ncn2CCOC(=O)C(C)(C)Oc2ccc(Cl)cc2)n(C)c1=O
inactive: Potency [1] | Potency [2] | Potency [3] | Potency [4] | Potency [5] | max activation [6] -1.7% | Potency [7] | Potency [8]

O=C1NC(=O)[C@H]2[C@@H]1[C@@H]1C=C[C@H]2C1
inactive: Potency [1] | Potency [2] | Potency [3] | Potency [4] | Potency [5] | max activation [6] -2.18% | Potency [7] | Potency [8]

CC(=O)N[C@@H](C=O)[C@@H](O)[C@H](O)[C@H](O)CO
inactive: Potency [1] | Potency [2] | Potency [3] | Potency [4] | Potency [5] | max activation [6] -0.914% | Potency [7] | Potency [8]

Nc1nc2c(c(=O)[nH]1)N(C=O)C(CNc1ccc(C(=O)N[C@@H](CCC(=O)O)C(=O)O)cc1)CN2 (stereo partly specified)
inactive: Potency [1] | Potency [2] | Potency [3] | Potency [4] | Potency [5] | max activation [6] 3.43% | Potency [7] | Potency [8]

CO/N=C(\C(=O)N[C@@H]1C(=O)N2C(C(=O)O)=C(CSc3nnnn3C)CS[C@H]12)c1csc(N)n1
inactive: Potency [1] | Potency [2] | Potency [3] | Potency [4] | Potency [5] | max activation [6] -3.46% | Potency [7] | Potency [8]

COc1ccc(C[C@H](C)NC[C@@H](O)c2ccc(O)c(NC=O)c2)cc1
inactive: Potency [1] | Potency [2] | Potency [3] | Potency [4] | Potency [5] | max activation [6] -1.02% | Potency [7] | Potency [8]

CC1=C(/C=C/C(C)=C/C=C/C(C)=C/C=C/C=C(C)/C=C/C=C(C)/C=C/C2=C(C)C(=O)CCC2(C)C)C(C)(C)CCC1=O
inactive: Potency [1] | Potency [2] | Potency [3] | Potency [4] | Potency [5] | max activation [6] -3.2% | Potency [7] | Potency [8]

O=C(O)CCC/C=C\C[C@@H]1[C@@H](/C=C/[C@@H](O)COc2cccc(Cl)c2)[C@H](O)C[C@@H]1O
inactive: Potency [1] | Potency [2] | Potency [3] | Potency [4] | Potency [5] | max activation [6] -0.0632% | Potency [7] | Potency [8]

O=C(O)[C@H]1/C(=C/CO)O[C@@H]2CC(=O)N21
inactive: Potency [1] | Potency [2] | Potency [3] | Potency [4] | Potency [5] | max activation [6] -2.31% | Potency [7] | Potency [8]

CCCCC(=O)N(Cc1ccc(-c2ccccc2-c2nn[nH]n2)cc1)[C@@H](C(=O)O)C(C)C
inactive: Potency [1] | Potency [2] | Potency [3] | Potency [4] | Potency [5] | max activation [6] -1.58% | Potency [7] | Potency [8]

C[C@H](CCCC(C)(C)O)[C@H]1CC[C@H]2[C@@H]3CC=C4C[C@@H](O)CC[C@]4(C)[C@H]3CC[C@]12C
inactive: Potency [1] | Potency [2] | Potency [3] | Potency [4] | Potency [5] | max activation [6] -4.18% | Potency [7] | Potency [8]

CC(=O)N=c1sc(S(N)(=O)=O)nn1C
inactive: Potency [1] | Potency [2] | Potency [3] | Potency [4] | Potency [5] | max activation [6] -1.62% | Potency [7] | Potency [8]

CO[C@@]1(NC(=O)C2SC(=C(C(N)=O)C(=O)O)S2)C(=O)N2C(C(=O)O)=C(CSc3nnnn3C)CS[C@@H]21 (stereo partly specified)
inactive: Potency [1] | Potency [2] | Potency [3] | Potency [4] | Potency [5] | max activation [6] -1.7% | Potency [7] | Potency [8]

CC(Oc1ccccc1)C(=O)N[C@@H]1C(=O)N2[C@@H]1SC(C)(C)[C@@H]2C(=O)O (stereo partly specified)
inactive: Potency [1] | Potency [2] | Potency [3] | Potency [4] | Potency [5] | max activation [6] -1.33% | Potency [7] | Potency [8]
